Compounds without any hit were thinned out: in the full panel of roughly 79,000, 15% have a hit. The source made the active and inactive calls. Cut-off read from the data, not from the text of the source: active = growth inhibition above about 70%; inactive = the rest.
Tests used:
[1] = NCI Yeast Anticancer Drug Screen. Data for the rad50 strain (AID 155);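 note: 0% = growth of vehicle-only cultures of the same strain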; settings: S. cerevisiae rad50 strain growth inhibition, active compounds read high
Procedure, shortened: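 A DNA repair-deficient yeast mutant serves as the test organism; compound-induced growth inhibition is calculated against vehicle-treated cells.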

[2] = NCI Yeast Anticancer Drug Screen. Data for the mec2-1 strain (AID 157); settings: S. cerevisiae mec2-1 strain, active compounds read high
Procedure, shortened: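 Using mec2-1 yeast: add compound, measure growth, express inhibition versus vehicle-treated cultures.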

[3] = NCI Yeast Anticancer Drug Screen. Data for the sgs1 mgt1 strain (AID 161);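 note: 0% = growth of cultures given vehicle only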; settings: S. cerevisiae sgs1 mgt1 strain, active compounds read high
Procedure, shortened: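 Growth of a repair-deficient yeast mutant was monitored after compound treatment and expressed as inhibition relative to vehicle-treated cultures.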

[4] = NCI Yeast Anticancer Drug Screen. Data for the cln2 rad14 strain (AID 165);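 note: 0% = growth equal to vehicle treated cultures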; settings: S. cerevisiae cln2 rad14 strain, active compounds read high
Procedure, shortened: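 Yeast strain cln2 rad14, bearing defects in cell cycle control and DNA repair, serves as the test system; values reflect growth inhibition compared with vehicle.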

[5] = NCI Yeast Anticancer Drug Screen. Data for the bub3 strain (AID 167); settings: S. cerevisiae bub3 mutant strain, active compounds read high
Procedure, shortened: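 Inhibition values come from growth of compound-treated mutant yeast normalised to vehicle-treated controls.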

[6] = NCI Yeast Anticancer Drug Screen. Data for the mlh1 rad18 strain (AID 175); settings: S. cerevisiae mlh1 rad18 strain growth inhibition, active compounds read high
Procedure, shortened: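 Steps: expose repair-defective yeast to compound; measure growth; express inhibition against vehicle-treated controls.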

[7] = at 5.0 µM (retest, dose inferred, filed as 0.5)
[8] = at 50.0 µM (retest, dose inferred, filed as 5.0)

Measured: growth inhibition

CCO/C=C1N=C(/C=C/c2ccccc2Cl)OC/1=O
inactive: [1]; [7] -6% | [1]; at 50.0 µM 65% | [2]; [7] 13% | [2]; [8] 58% | [2]; at 50.0 µM 45.4% | [3]; [7] 9% | [3]; [8] 52% | [3]; at 50.0 µM 50.2% | [4]; [7] 9% | [4]; at 50.0 µM 20.2% | [5]; [7] 13% | [5]; at 50.0 µM 36.9% | [6]; [7] -2%
active: [1]; [8] 84% | [4]; [8] 81% | [5]; [8] 81% | [6]; [8] 86% | [6]; at 50.0 µM 71.7%

NC(=S)Nc1cccc(C(F)(F)F)c1
inactive: [1]; [7] -14% | [2]; [7] -20% | [3]; [7] -10% | [4]; [7] -45% | [5]; [7] -24% | [6]; [7] -19%
active: [1]; [8] 92% | [1]; at 50.0 µM 99.2% | [2]; [8] 95% | [2]; at 50.0 µM 99.2% | [3]; [8] 92% | [3]; at 50.0 µM 99.2% | [4]; [8] 92% | [4]; at 50.0 µM 98.9% | [5]; [8] 94% | [5]; at 50.0 µM 98.9% | [6]; [8] 93% | [6]; at 50.0 µM 98.9%

Cc1ccc(C(=O)CC(O)(C(F)(F)F)C(F)(F)F)cc1[N+](=O)[O-]
inactive: [1]; [7] 17% | [2]; [7] -17% | [3]; [7] 3% | [3]; [8] 45% | [4]; [7] 25% | [5]; [7] 5% | [6]; [7] 9%
active: [1]; [8] 95% | [1]; at 50.0 µM 88.9% | [2]; [8] 97% | [2]; at 50.0 µM 90% | [3]; at 50.0 µM 92.2% | [4]; [8] 94% | [4]; at 50.0 µM 89.5% | [5]; [8] 96% | [5]; at 50.0 µM 90.5% | [6]; [8] 97% | [6]; at 50.0 µM 87.4%

Cc1c(C(=O)O)nc(C(Br)(Br)Br)[nH]c1=O
inactive: [1]; [7] 6% | [1]; [8] 8% | [1]; at 50.0 µM 54.2% | [2]; [7] 20% | [2]; [8] 17% | [2]; at 50.0 µM 4.85% | [3]; [7] 2% | [3]; [8] 26% | [4]; [7] 1% | [4]; [8] 0% | [4]; at 50.0 µM 14.7% | [5]; [7] 4% | [5]; [8] 2% | [5]; at 50.0 µM 1.5% | [6]; [7] 6% | [6]; [8] 27% | [6]; at 50.0 µM 53%
active: [3]; at 50.0 µM 71.3%

Oc1cc(Cc2ccccc2)c(Cc2ccccc2)cc1O
active: [1]; [8] 96% | [1]; at 50.0 µM 89.2% | [2]; [8] 98% | [2]; at 50.0 µM 91% | [3]; [8] 96% | [3]; at 50.0 µM 92.1% | [4]; [8] 97% | [4]; at 50.0 µM 89.8% | [5]; [8] 97% | [5]; at 50.0 µM 91.5% | [6]; [8] 96% | [6]; at 50.0 µM 88.2%
inactive: [1]; [7] -32% | [2]; [7] -26% | [3]; [7] -8% | [4]; [7] -1% | [5]; [7] -23% | [6]; [7] -43%

c1ccc2c(c1)-c1cccc3cncc-2c13
active: [1]; at 50.0 µM 90.7% | [2]; at 50.0 µM 92.6% | [3]; [8] 98% | [3]; at 50.0 µM 92.6% | [4]; [8] 99% | [4]; at 50.0 µM 90.9% | [5]; [8] 99% | [5]; at 50.0 µM 91.2% | [6]; at 50.0 µM 91.2%
inactive: [1]; [7] 45% | [1]; [8] 62% | [2]; [7] 52% | [2]; [8] 53% | [3]; [7] 19% | [4]; [7] 69% | [5]; [7] 53% | [6]; [7] 33% | [6]; [8] 52%

C=C1C(=O)OC2C(C)C3C=CC(=O)[C@@]3(C)C(OC(=O)/C(C)=C/C)C1[C@@H]2OC(C)=O (stereo not given in full)
active: [1]; [8] 91% | [1]; at 50.0 µM 80.2% | [2]; [8] 95% | [2]; at 50.0 µM 88.5% | [3]; [8] 92% | [3]; at 50.0 µM 87.8% | [4]; [8] 81% | [4]; at 50.0 µM 79.3% | [5]; [8] 93% | [5]; at 50.0 µM 89.5% | [6]; [8] 94% | [6]; at 50.0 µM 87%
inactive: [1]; [7] 3% | [2]; [7] 16% | [3]; [7] 13% | [4]; [7] 11% | [5]; [7] 4% | [6]; [7] 16%

COc1ccc(C(O)(c2ccccc2)c2ccccc2)cc1
active: [1]; [8] 98% | [1]; at 50.0 µM 99.1% | [2]; [8] 99% | [2]; at 50.0 µM 99% | [3]; [8] 99% | [3]; at 50.0 µM 99.2% | [4]; [8] 92% | [4]; at 50.0 µM 93.9% | [5]; [8] 87% | [5]; at 50.0 µM 99.5% | [6]; [8] 98% | [6]; at 50.0 µM 98.7%
inactive: [1]; [7] -5% | [2]; [7] -4% | [3]; [7] -3% | [4]; [7] -5% | [5]; [7] 3% | [6]; [7] -6%

O=C(/C=N/O)c1c(-c2ccccc2)[nH]c(-c2ccccc2)c1-c1ccccc1
active: [1]; [8] 75% | [1]; at 50.0 µM 94.2% | [2]; [8] 77% | [2]; at 50.0 µM 77.8% | [3]; [8] 90% | [3]; at 50.0 µM 96.3% | [4]; at 50.0 µM 91% | [5]; at 50.0 µM 85.7% | [6]; [8] 93% | [6]; at 50.0 µM 96%
inactive: [1]; [7] 4% | [2]; [7] 5% | [3]; [7] 7% | [4]; [7] 1% | [4]; [8] 33% | [5]; [7] 11% | [5]; [8] 13% | [6]; [7] 31%

CC1=C(C(=O)Nc2ccccc2)C(c2ccc(Cl)c(Cl)c2)C(C(=O)Nc2ccccc2)=C(C)N1
active: [1]; at 50.0 µM 89% | [2]; at 50.0 µM 92.8% | [3]; at 50.0 µM 91.1% | [4]; at 50.0 µM 91% | [5]; at 50.0 µM 91.5% | [6]; at 50.0 µM 90.6%
inactive: [1]; [7] 26% | [1]; [8] 26% | [2]; [7] 21% | [2]; [8] 21% | [3]; [7] 29% | [3]; [8] 29% | [4]; [7] 8% | [4]; [8] 8% | [5]; [7] 1% | [5]; [8] 1% | [6]; [7] 25% | [6]; [8] 25%
